This is an account of results in the supplement of paper PMC11417369.

± gives the standard deviation of the averaged measurements. In all, about 25,000 sequences were measured (“ln(normalized median fluorescence intensity)”: median about 8.6, highest 2% from about 10 on). This is one part of a sample in which the highest values are shown more often than they occur.

In the experiment the test system is PfAP2-EXP AP2 domain (GST-tagged). Nature of the experiment: gcPBM binding intensity (ln(normalized median fluorescence intensity)); higher = stronger DNA binding. In a few lines:
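Binding intensity values are the highest Masliner-normalised natural-log median intensity among replicate spots of either probe orientation. The binding step lasted 1 h in 1× PBS with 1% milk, 0.2 mg/ml BSA, 0.5% salmon testes DNA and 0.03% Triton X-100, using GST-tagged P. falciparum DNA-binding domains expressed in E. coli on an Agilent 4 × 180k array of primer-extended double-stranded 36-bp intergenic genomic probes plus negative controls. Alexa488 anti-GST antibody and a 488 nm scan detected bound protein.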
Consider “TTTTTTTTTTTGGTTACACACATTTGTATATTCTCA [CACACA_site134]”, for which the “gcPBM binding intensity (ln)” value came out at 8.69 ± 0.49.
Next, “TTAATCCTTTTTAAAAGTACACATATATATATATAT [XGTACX_site962]”: 10.2 ± 0.38; “TATATTAAGAAACACACACACATATATATATATATA [CACACA_site1609]”: 10.2 ± 0.3.
Next, “ATATTGAAATGTTAATAGAAATATATGGTTAAATTG [XGTACX_negctrl_site212]”: 8.34 ± 0.34; “TTTTTTTGCTCTTTTTATATATATATATATATATAT [GTGCAC_negctrl_site70]”: 10.2 ± 0.46.
For the sequence “ATATATTATATAATATGTACATAATAAAATTTAAAT [XGTACX_site1900]”, the “gcPBM binding intensity (ln)” value was found to be 8.72 ± 0.27.
The figure for “TTTTTATATGTTAAGTGTACGTTTACATTTTATACT [XGTACX_site3485]” is 8.63 ± 0.36.
Next, “AATATTATAAATGTCACACATATATTCAAATATATA [CACACA_site4736]”: 8.29 ± 0.38; “TTTAATTAAAATATATGTACATATATATATATATAT [XGTACX_site4517]”: 10.4.
Next, “AAAAAAAAAAAAAAAACACACATGTATACTAGAATA [CACACA_site7108]”: 8.67 ± 0.31.
Take “TATATATATATATACACACACACACCGATATATATA [CACACA_site8813]”: the “gcPBM binding intensity (ln)” value came to 10.3 ± 0.41.
Next, “TATATTAATAATAAGTGTACATATATATATATTTTT [XGTACX_site288]”: 8.36 ± 0.3.
In the case of “ATTTCCCCTTTTTATTGTACATTTTTATTTGTTACT [XGTACX_site4845]”, the “gcPBM binding intensity (ln)” value came out at 9.14 ± 0.64.
Next, “GCCATAAAAATATATACACACATAAAAAAAAATTAT [CACACA_site1176]”: 8.36 ± 0.53; “ATTTATTTATTTATATGTACTTATATATGTATTTTC [XGTACX_site6269]”: 8.85 ± 0.25.
Turning to “ATATATATTATATATTGTACATATTATATTCATTAT [XGTACX_site1766]”, the “gcPBM binding intensity (ln)” value is 8.57 ± 0.3.
The figure for “TATATATATATATACACACACACAAAAAAAAAAAAA [CACACA_site1505]” is 10.2 ± 0.21.
With “AATATATAGAGAGATATGCACACTGTATGAATGCAC [CACACA_site2677]”, the “gcPBM binding intensity (ln)” value was 8.58 ± 0.014.
The figure for “ATATATATATACATATGTACATATATATTTATACAT [XGTACX_site2463]” is 9.64 ± 0.33.
On to “TATATATATATACATACATGCATATATATATATATA [TGCATGCA_site513]”, for which the “gcPBM binding intensity (ln)” value worked out at 10.2 ± 0.54.
Next, “TTTTTTGCTAAAAAGAGTACTAATAAAAAATTTATT [XGTACX_site5235]”: 8.34 ± 0.34; “AAAATGAAATATGTTATATATATATATATATATATA [CACACA_negctrl_site1752]”: 9.9 ± 0.4.
The figure for CTTTTCTATTTTTTCGTGCACTATAAATATTTTAAT is 9.6 ± 0.23.
The figure for “TTTATTATCTTATTCACACACATATATATATATATA [CACACA_site2869]” is 10.2 ± 0.41; for “TGTTTATGTATCAATTGTACAAAAAAAAAAAAAAAA [XGTACX_site1590]” it is 8.26 ± 0.46; for “TTATATGCATAAAAACGTACAAAAATGTATTCATGT [XGTACX_site2215]” it is 8.71 ± 0.38.
Take “TTATACTATTTTTATACATGCATTTCTATATATTTT [TGCATGCA_site316]”: the “gcPBM binding intensity (ln)” value was found to be 9.3 ± 0.28.
The figure for “ATATATGGGGCGCAGGAAAAGAGTTTTGGAAATAAA [CACACA_negctrl_site1265]” is 9.08 ± 0.49.
The figure for TTTAATAATATTTAGGTGCTATATATTATATGTATA is 8.32 ± 0.21; for “AAAAGATAATTATGCACACACACACCCCCACCCAAC [CACACA_site2570]” it is 10.67 ± 0.099; for “CATAATATATATTGAGCATGCTACTATTGTTAGAAA [TGCATGCA_site740]” it is 9 ± 0.31.
For the sequence “ATATAAAAATTAAAATGTACATATCTTATTATAATA [XGTACX_site983]”, the “gcPBM binding intensity (ln)” value was 8.32 ± 0.34.
Next, “CACATAAAATAAGGTGCATGCAAACGAGAAAATAAA [TGCATGCA_site75]”: 10.5 ± 0.11; “TTTGTAACTTCTTTCACACATATATATATATATATA [CACACA_site5603]”: 10.3 ± 0.47; “ATATATGCATATATATGTACATATATATATATATAT [XGTACX_site7403]”: 9.93 ± 0.4.
As for “TATTAATTTTTATTATGTACATAAATAATTTATATT [XGTACX_site5456]”, the “gcPBM binding intensity (ln)” value was determined as 8.39 ± 0.28.
Next, “ATTCTAAATAATAAGAGTACAAATAATATGGAGAAG [XGTACX_site5209]”: 9.12 ± 0.51; “AAATTAAATGTAAGCACACATAAATTATACTCATAT [CACACA_site5782]”: 8.36 ± 0.33.
The figure for “TATATATATATATATTGTACATATTAATATTAGAAA [XGTACX_site8923]” is 10.1 ± 0.39; for “ATTCATATATTTATTGCATGCAAAGTAAAATAAATA [TGCATGCA_site307]” it is 10.23 ± 0.099.
The figure for “AAAATTAAATTATAAGCACACACATATATATATATA [CACACA_site9105]” is 10.2 ± 0.52.
Take “AAAAAAAAAAAAAACACACACACACCCAAATATATA [CACACA_site1169]”: the “gcPBM binding intensity (ln)” value was determined as 8.71 ± 0.3.
Regarding “AGAAAAGAGAGAAAAACATGCACATGATATTATAAA [TGCATGCA_site120]”, the “gcPBM binding intensity (ln)” value was determined as 8.62 ± 0.53.
Next, “AAAAAAAAAAAAAACACACATACATACATACATATA [CACACA_site4121]”: 8.55 ± 0.16; “ACCATACATACATACACACACACACCCATATATATA [CACACA_site2917]”: 8.94 ± 0.45; “TTAACATATTTGTTAGTGCATTTTGATATTACACAT [GTGCAC_site9978]”: 8.6 ± 0.33.
For the sequence “AATAAAATAAGAAGCACACAAATATTATATATAAAA [CACACA_site3980]”, the “gcPBM binding intensity (ln)” value was 8.78 ± 0.42.
Next, “TATATACTTTATAAATGTACATATAATGTATTATTT [XGTACX_site7313]”: 8.34 ± 0.42; “TCCTTATTTCATATTTTTAAATAATACAAAAAAAAA [CACACA_negctrl_site773]”: 8.06 ± 0.38.
Next, “ATATAAATATAAATATATATGTATAAATATAAATAT [CACACA_negctrl_site247]”: 8.25 ± 0.47; “ATGCTTCCTTAGGAATGTACACACATATATAATATG [XGTACX_site873]”: 8.69 ± 0.35.
Next, “TATTTTAACTTCTCATGTACATATATTATGTCTATA [XGTACX_site249]”: 9.01 ± 0.39; “ATACTAAAAATGAATGTACACATATATATATATATA [TGCATGCA_negctrl_site209]”: 10.2 ± 0.33; “GGAAAAAATATATGCACACCCCCCAAAAAAAAAAAA [CACACA_site2222]”: 10.95 ± 0.099.
With “ATACAATAATATAAATGTACAAATTATATCTTCATT [XGTACX_site8994]”, the “gcPBM binding intensity (ln)” value was found to be 8.37 ± 0.33.
Next, “TATATATATATATATACACACTATATAATTCAAACA [CACACA_site4712]”: 10.1 ± 0.33; “CACAATACTTTCATCACACATATATATATATATATA [CACACA_site4677]”: 10.1 ± 0.28; “TTTTTATTTGGTTGTGTACACATATATATATATATA [CACACA_site5844]”: 10.2 ± 0.3.
Consider “ATATATATATATATATGTACATACAATTATATTCTC [XGTACX_site1133]”, for which the “gcPBM binding intensity (ln)” value stood at 10.2 ± 0.29.
On to “AAAAAAAAAAAAAAGACACACATATATATATATATA [CACACA_site633]”, for which the “gcPBM binding intensity (ln)” value is 10 ± 0.31.
On to “TAAATAAATACATACACACACATACATATATATATA [CACACA_site3129]”, for which the “gcPBM binding intensity (ln)” value was found to be 9.86 ± 0.26.
Next, “ATATATATATATATATGTACTAATTAATATTTCGAG [XGTACX_site580]”: 10.2 ± 0.47; “ATTTTGATAACCGTACGTACATATATATATATATAT [XGTACX_site6605]”: 10.3 ± 0.35; “AAAAAAAACAGACACACACACACATATACATACATA [CACACA_site2665]”: 8.41 ± 0.38.
Consider “ATGTATGTATATACTTGTACATATTCATATTAGTAT [XGTACX_site1118]”, for which the “gcPBM binding intensity (ln)” value was found to be 8.45 ± 0.35.
Next, “TATACATACATACATACACACACACCGATATATACA [CACACA_site8184]”: 8.78 ± 0.42; “AATGTTTTTGTGAGATGTATAAATTTTATTTTATTT [XGTACX_negctrl_site413]”: 8.38 ± 0.38; ATAAATAAAACAACAGTGCAATAAAATTAGTTGAGG: 9.035 ± 0.021.
Next, “AAAATATATATGTATGTTTATATGTTTATATATATT [XGTACX_negctrl_site337]”: 8.18 ± 0.49; “TCTGTAAAGTAATGGACACACAATATATCCATTTAT [CACACA_site1536]”: 8.35 ± 0.35; “ATATATTTTATACATACACACATATATATATTTTTT [CACACA_site3940]”: 8.66 ± 0.33.
The figure for “AATGTATATATATATATATATATATATATTTATTTA [CACACA_negctrl_site113]” is 8.43 ± 0.14; for “TGTATGAAATATATTACACACATATATAATATATAT [CACACA_site793]” it is 8.36 ± 0.3.
Take “AAAAAAAAAAAAAAAAGTACATATATTATATATATA [XGTACX_site2983]”: the “gcPBM binding intensity (ln)” value came to 8.9 ± 0.099.
Next, “AGGATATATAAGTATACACACATATTTATATTTATA [CACACA_site6239]”: 8.23 ± 0.42.
Next, “ATACAATGATATATACATATATATATATATATATAT [TGCATGCA_negctrl_site359]”: 10.2 ± 0.49; “TATATACATAAACACACACACACATATATATATATA [CACACA_site8707]”: 10.2 ± 0.29; “ATATTTATGAAGTTCACACATATATATATATATATA [CACACA_site5954]”: 10.3 ± 0.52.
Next, “TATAAAGCAACTGAAACACACAAATTTTTTTTTTTT [CACACA_site3218]”: 8.04 ± 0.46; “AAAAAAACACACACATATATATATATATATATATAT [GTGCAC_negctrl_site498]”: 10.2 ± 0.41.
Take “ATATAAATAAAAAAAAAAAAAAAAAAAAAAAAAAAA [CACACA_negctrl_site972]”: the “gcPBM binding intensity (ln)” value is 8.01 ± 0.43.
The figure for “ATATATATATATATAACACACGTGTATTTATCTGTA [CACACA_site5922]” is 9.99 ± 0.34.
Next, “ATAAAATTATATTTTGCATGCAGGCCTTTTTCTTAA [TGCATGCA_site1030]”: 9.94 ± 0.14; “AATATATGTAAATGGACACACACATATATATATATA [CACACA_site9220]”: 10 ± 0.28; “AAAAATAAGATATATACACACATATAAATATAAATA [CACACA_site7396]”: 8.51 ± 0.38.
The figure for “ATCTATATAATATATACACACAAATATACAAAAAAA [CACACA_site1013]” is 8.64 ± 0.56; for “TATATATCGCATAAAACACACAAAAAAAAAATTAAA [CACACA_site7767]” it is 8.35 ± 0.59; for “AAAAAAATCACATAATATACTTTATTTTATTTTGTA [GTGCAC_negctrl_site562]” it is 7.89 ± 0.33.
